Source: PubChem
Most compounds without a hit are left out; they make up all but 9.5% or so of the library.
Pf growth 96h – P. falciparum growth inhibition at 96 hours; P. falciparum luciferase reporter growth, 96 h; 320,000 tested, 6.9% active; Potency, µM (doses to about 28.7 µM), for inactives: top-dose activity change, negative = inhibition, usual class: inhibitors; also: % is scaled to controls: 0 for no effect and ±100 for the full control effect
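Luminescence readout: decreased luciferase signal marks inhibited growth of reporter-expressing P. falciparum in infected red cells (2% hematocrit, 0.05% parasitemia final), exposed to compound two generations (96 h, 37 C, 5% CO2).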
SARS PLP yeast – SARS-CoV PLP inhibition in yeast. AID 485353. S. cerevisiae expressing SARS-CoV PLpro, growth rescue. Potency, µM (doses to about 32.9 µM), for the others: top-dose activity, positive = growth rescue, actives largely listed as activators. 330,000 tested, 0.19% active; calls by dose curve; also: 0% is about no effect; nearly all actives have a fitted effect of over 55% in size
NS1 inh – influenza NS1 inhibition; Potency, µM (titrated, usually from 46.1 µM), for the others: at the top dose activity, positive = more growth; 270,000 tested, 0.4% active; AID 2326; calls by dose curve; also: actives are rising curves; nearly all actives have a fitted effect of over 50% in size
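Recovery from NS1-induced slow growth read by OD600 in budding yeast switched to galactose assay medium (pH 6.0, -URA) at 1:100 dilution. Compound 23 nl per well; the matching strain lacking NS1 serves as control.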
RE007 growth inh – less growth of the S. pombe RE007 Vpr strain | AID 651644 | 360,000 tested, 0.21% active | Potency, µM (top dose mostly 92.2 µM), for the others: at the highest dose activity change, negative = less growth, actives largely listed as inhibitors | S. pombe RE007 Vpr strain, BacTiter-Glo ATP luminescence, 24 h; active = well fitted falling curve with a large enough effect; inconclusive = small, poorly fitted or top-dose-only effect; inactive = no such curve, though single readings can be large or run the other way; also: % is scaled to controls: 0 for no effect and ±100 for the full control effect; nearly all actives have a fitted effect of over 50% in size
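Fission yeast strain RE007, carrying one chromosomally integrated HIV-1 vpr copy, was seeded at OD 0.01 in PMG+AL medium with 23 nL pinned compound. After 24 h at 30 °C and 99% humidity, viability was read by BacTiter-Glo luminescence.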
Pf growth 48h – P. falciparum growth inhibition at 48 hours (one generation). 310,000 tested, 5.9% active. P. falciparum luciferase growth in erythrocytes, 48 h. AID 504832. Potency, µM (series often up to 28.7 µM), inactives show top-dose activity change, negative = inhibition, actives largely listed as inhibitors; also: % is scaled to controls: 0 for no effect and ±100 for the full control effect
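Compounds are pin-transferred into medium, infected erythrocytes (2% hematocrit, 0.1% parasitemia final) are added, and plates sit one parasite generation at 37 C in 5% CO2. Detection reagent is then added and luminescence measured.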
* hit, by the source's call. Unless noted, calls follow the shape of the dose curve; as a rule, active = well fitted inhibition curve with a large enough effect; inconclusive = small, poorly fitted or top-dose-only effect, or another doubt; inactive = no such curve, though single readings can be large or run the other way. Potency is read from the fitted curve at half-maximal effect.

How did COc1ccc(-n2c(-c3ccc(Br)cc3)nc(=S)c3c2CCCC3)cc1 do in these assays?
Pf growth 96h: inconclusive; SARS PLP yeast: -9%; NS1 inh: 2%; RE007 growth inh: -19%; Pf growth 48h: 7%

How did CCCCCCN(C(=O)CCCCCN1C(=O)NC(c2ccc(-c3ccccc3)cc2)C(C(=O)OCc2ccccc2)=C1C)C(C(=O)NCCCC)c1cccc(C(=O)OC)c1 (stereo unspecified) do in these assays?
Pf growth 96h: 1.7µM*; SARS PLP yeast: 2%; NS1 inh: inconclusive; Pf growth 48h: 1.9µM*

Results for Cc1cc(NC(=O)CCCN2C(=O)c3cccnc3C2=O)no1 ?
Pf growth 96h: 12µM*; SARS PLP yeast: -1%; NS1 inh: 3%; RE007 growth inh: -28%; Pf growth 48h: 22%

Results for OCc1nc2ccccc2n1Cc1c(F)cccc1Cl ?
Pf growth 96h: 2%; SARS PLP yeast: -1%; NS1 inh: -7%; RE007 growth inh: 3%; Pf growth 48h: -2%

What do the screens show for `COc1ccc(NC(=O)Nc2cc(NC(=O)Nc3ccc(OC)cc3)c(C)nc2C)cc1`?
Pf growth 96h: 37%; SARS PLP yeast: 10%; NS1 inh: 26%; RE007 growth inh: 8%; Pf growth 48h: 3%

How did CC1(C)CC(=O)C(C=NCCN2CCN(C3CC(=O)N(c4ccc(Cl)c(Cl)c4)C3=O)CC2)=C(O)C1 (stereo unspecified) do in these assays?
Pf growth 96h: 2%; SARS PLP yeast: -6%; NS1 inh: -49%; RE007 growth inh: 10µM*; Pf growth 48h: 15%

What do the screens show for `COc1ccc(CN(Cc2cc3cc4c(cc3[nH]c2=O)OCO4)C(=O)NC2CCCCC2)cc1`?
Pf growth 96h: 17%; SARS PLP yeast: -1%; NS1 inh: inconclusive; RE007 growth inh: -15%; Pf growth 48h: 4.7µM*

What do the screens show for `CCN(C1CCCCC1)S(=O)(=O)c1ccc(S(=O)(=O)N2CCN(CCC#N)CC2)cc1`?
Pf growth 96h: 6.6µM*; SARS PLP yeast: -5%; NS1 inh: -34%; RE007 growth inh: -4%; Pf growth 48h: inconclusive

What do the screens show for `COc1cccc(N(C(=O)c2snc(C(N)=O)c2N)C(C(=O)NCC2CCCO2)c2cccs2)c1` (stereo unspecified)?
Pf growth 96h: inconclusive; SARS PLP yeast: -2%; NS1 inh: 3%; RE007 growth inh: 9%; Pf growth 48h: inconclusive

Results for CCN(CC)C(=O)C1=C(C)N(Cc2ccc(C(C)(C)C)cc2)C(=O)C(CC(=O)NC2CC2)C1 (stereo unspecified) ?
RE007 growth inh: 3%

What do the screens show for `COc1ccc(CN(C#N)c2nc(C)cc(C)n2)cc1`?
Pf growth 96h: 7.4µM*; SARS PLP yeast: -3%; NS1 inh: 9%; RE007 growth inh: 2%; Pf growth 48h: inconclusive

How did CC(C)(C)NC(=S)N/N=C/c1c(Cl)cccc1Cl do in these assays?
Pf growth 96h: 2.9µM*; SARS PLP yeast: 0%; NS1 inh: 3%; RE007 growth inh: -27%; Pf growth 48h: 3.7µM*

What do the screens show for `COc1cc(C(=O)Nc2ccc(Nc3ccccc3)cc2)cc(OC)c1OC`?
Pf growth 96h: 13µM*; SARS PLP yeast: -4%; NS1 inh: 8%; RE007 growth inh: 7%; Pf growth 48h: -6%

What do the screens show for `Cc1cc2nc3ccc(=[N+](C)C)cc-3sc2cc1N`?
Pf growth 96h: 0.033µM*; SARS PLP yeast: -3%; NS1 inh: 14%; RE007 growth inh: inconclusive; Pf growth 48h: 0.037µM*

Results for O=C(Cc1ccc(S(=O)(=O)N2CCOCC2)s1)Nc1cc(C(F)(F)F)cc(C(F)(F)F)c1 ?
Pf growth 96h: inconclusive; SARS PLP yeast: -1%; RE007 growth inh: -8%; Pf growth 48h: inconclusive

What do the screens show for `Cc1ccccc1NC(=O)CSc1nnc(C2CC2)n1CC1CCCO1` (stereo unspecified)?
Pf growth 96h: 28%; SARS PLP yeast: 14%; NS1 inh: -6%; RE007 growth inh: 1%; Pf growth 48h: 16%

Results for CCOc1ccc(OCCC(=O)N(CC)CC(=O)NCc2cccs2)cc1 ?
Pf growth 96h: 5%; SARS PLP yeast: 2%; RE007 growth inh: -15%; Pf growth 48h: -19%

What do the screens show for `CCn1c(C)[n+](CCOCC[n+]2c(C)n(CC)c3cc(Cl)c(Cl)cc32)c2cc(Cl)c(Cl)cc21`?
Pf growth 96h: 10µM*; SARS PLP yeast: -8%; NS1 inh: -1%; RE007 growth inh: 7%

What do the screens show for `O=C(CN1C(=O)NC(c2ccccc2)(c2ccccc2)C1=O)N1CCOCC1`?
Pf growth 96h: -10%; SARS PLP yeast: -3%; RE007 growth inh: 3%; Pf growth 48h: 0%

Results for C=CCN1c2ccccc2[C@]23C[C@@H](C(=O)OC)N(C(=O)c4cccs4)C2=NC(C(=O)OC)=C(C(=O)OC)[C@H]13 ?
Pf growth 96h: inconclusive; SARS PLP yeast: 1%; NS1 inh: -10%; RE007 growth inh: 1%; Pf growth 48h: -7%

What do the screens show for `COc1cccc(C(=O)Nn2cnnc2)c1OC`?
Pf growth 96h: 2.1µM*; SARS PLP yeast: 3%; NS1 inh: 9%; RE007 growth inh: 4%; Pf growth 48h: 8%

Results for CSCCC(C(=O)Nc1c(C)cccc1C)N1CCN(c2ccc(C(F)(F)F)cn2)CC1 (stereo unspecified) ?
RE007 growth inh: -2%

How did CC(=O)c1ccc(NC(=O)C2C3CCC(C3)C2C(=O)O)cc1 (stereo unspecified) do in these assays?
Pf growth 96h: 13µM*; SARS PLP yeast: -7%; NS1 inh: -3%; RE007 growth inh: -21%; Pf growth 48h: -5%

Results for C[C@H](CO)N1C[C@H](C)[C@@H](CN(C)S(=O)(=O)c2ccccc2)Oc2ccc(NC(=O)Nc3ccccc3)cc2C1=O ?
SARS PLP yeast: -1%; RE007 growth inh: 1%

How did COc1ccc(-n2nc(C(=O)Nc3ccc4c(c3)OCO4)c3ccccc3c2=O)cc1 do in these assays?
Pf growth 96h: 3%; SARS PLP yeast: 0%; NS1 inh: -17%; RE007 growth inh: -25%; Pf growth 48h: 10µM*

How did COc1ccc(-c2csc(CCN3N=C(C)CC3=O)n2)cc1 do in these assays?
Pf growth 96h: inconclusive; SARS PLP yeast: 0%; NS1 inh: 9%; RE007 growth inh: 7%; Pf growth 48h: 4.1µM*

What do the screens show for `CC(=O)n1c(Cl)c(NC(=O)CCl)c2ccccc21`?
Pf growth 96h: 2.1µM*; SARS PLP yeast: inconclusive; NS1 inh: 0%; RE007 growth inh: -4%
